Drawing on PubChem BioAssay AID2158 (National Center for Advancing Translational Sciences (NCATS), 2009), this text covers activity change, negative = inhibition and Potency for eleven molecules.

Structures are written as SMILES. Inconclusive results are not listed. A number with no mark means an inactive call. Calls of active or inactive are those of the source. Calls follow the shape of the dose curve; as a rule, active = well fitted inhibition curve with a large enough effect; inconclusive = small, poorly fitted or top-dose-only effect; inactive = no such curve, though single readings can be large or run the other way.
Potency is read from the fitted curve at half-maximal effect.

Sequence of Cruzipain (Trypanosoma cruzi) (P25779 123-467 limits assumed): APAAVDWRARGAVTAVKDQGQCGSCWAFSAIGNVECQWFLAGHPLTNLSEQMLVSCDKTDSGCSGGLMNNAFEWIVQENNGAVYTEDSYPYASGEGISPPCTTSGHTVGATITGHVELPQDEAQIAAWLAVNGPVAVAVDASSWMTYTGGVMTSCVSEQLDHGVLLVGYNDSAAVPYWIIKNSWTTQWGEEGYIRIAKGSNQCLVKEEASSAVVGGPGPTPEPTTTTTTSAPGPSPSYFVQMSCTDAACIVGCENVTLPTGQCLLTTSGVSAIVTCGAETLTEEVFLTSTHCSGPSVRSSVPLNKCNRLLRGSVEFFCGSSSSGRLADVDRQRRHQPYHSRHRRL

This assay addresses Cruzipain (Trypanosoma cruzi) (UniProt P25779). In words: Confirmation qHTS Assay for Inhibitors of Cruzain. Also: nearly all actives have a fitted effect of over 40% in size.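 As to activity change, negative = inhibition: plate controls were uninhibited enzyme control for no effect and buffer wells lacking enzyme for full effect.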 Conditions: purified cruzain, Z-FR-AMC fluorescence, 0.01% Triton. The protocol: Cruzain is a cysteine protease from the tropical parasite Trypanosoma cruzi. This assay protocol is a follow-up and confirmation of related AID 1478 (qHTS Assay for Promiscuous and Specific Inhibitors of Cruzain -- with detergent). Cruzain was assayed by the use of fluorogenic coumarin-based substrate Z-FR-AMC: proteolytic cleavage releases AMC, whose fluorescence is measured at 360 nm excitation and 450 nm emission. Purified cruzain was supplied by the labs of Prof. James McKerrow and Brian Shoichet, UC San Francisco. This assay had 0.01% Triton X-100 concentration. See following references for additional details: Jadhav A, et al. J Med Chem. 2010 Jan 14;53(1):37-51. Mott BT, et al. J Med Chem. 2010 Jan 14;53(1):52-60. Assay Provider: Shoichet, Brian; University of California, San Fancisco Screening Center PI: Austin, C.P. Screening Center: NIH Chemical Genomics Center [NCGC]
Buffer: 100 mM Sodium Acetate, pH 5.5, 5 mM DTT, Triton X-100 concentration: 0.01%. Reagents/Controls: Buffer in columns 3 and 4 as negative control (no enzyme). Substrate solution: 2 uM final concentration of Z-FR-AMC (catalog number I-1160, Bachem) dispensed throughout the plate. Enzyme: 1.5 nM Cruzain final concentration in columns 1, 2, 5-48. Column 1 is neutral (100% activity). Column 2 contained titration of covalent inhibitor K11777, starting concentration 1 mM, then 1:2 dilution in duplicate). Assay Steps: Three uL of enzyme or buffer were dispensed to 1536-well Greiner black solid bottom plates. Compounds and controls (23 nL) were transferred via Kalypsys PinTool. The plates were incubated for 15 min at room temperature, and then 1 uL of substrate solution was added to start the reaction. The plates were immediately transferred to and read 4 times every 30 seconds for 2 min on ViewLux High-throughput CCD imager (Perkin-Elmer) using 360 nm excitation and 450 nm emission fluorescence protocol. The fluorescence intensity difference between the third and the first time points (time lapse of 60 seconds) was used to compute reaction progress.
As for `CCc1ccccc1NC(=O)CSc1nnc([C@@H](N)Cc2c[nH]c3ccccc23)o1`, the activity change, negative = inhibition is -73.4%.

`NC(=O)CSc1nnc([C@@H](N)Cc2c[nH]c3ccccc23)o1`: the Potency is 15800 nM (active).

`Cn1nc(-c2ccccc2)nc2c(=O)n(C)c(=O)nc1-2`: the Potency was 1410 nM (active).

Consider `O=C(Nc1nc(-c2ccccc2)c(-c2ccccc2)s1)c1ccc(S(=O)(=O)N(CCCl)CCCl)cc1`, for which the activity change, negative = inhibition is -8.01%.

As to `CCn1nc(-c2ccccc2)nc2c(=O)n(C)c(=O)nc1-2`, the Potency was 3980 nM (active).

For the molecule `CC(C)OC(=O)c1c(N)n(Cc2ccco2)c2nc3ccccc3nc12`, the activity change, negative = inhibition is -8.08%.

As to `Cn1ncnc2c(=O)n(C)c(=O)nc1-2`, the Potency was 2240 nM (active).

`Cc1ccc(S(=O)(=O)N[C@@H](CCCCN)C(=O)CCl)cc1`: the Potency was 282 nM (active).

With `N#CC(C#N)=NNc1cccc(Cl)c1`, the Potency is 15800 nM (active).

`Cc1nc2c(=O)n(C)c(=O)nc-2n(C)n1`: the Potency is 2000 nM (active).

Regarding `Cc1ccc(-c2nc3c(=O)n(C)c(=O)nc-3n(C)n2)cc1`, the Potency was 1410 nM (active).
